Apoferritin bind: qHTS Assay for Identification of Novel General Anesthetics | Ferritin light chain (Equus caballus), P02791 | apoferritin/1-aminoanthracene competitive binding, fluorescence | Potency, µM (titrated, usually from 77.5 µM), for inactives: at the highest dose activity change, negative = displacement, usual class: inhibitors | 0.074% of 350,000 active; further: potency means the concentration at half of the fitted maximal effect; on the % scale 0 is the no-effect control and ±100 the full control effect; nearly all actives have a fitted effect of over 20% in size
Target sequence (P02791 2-175 limits assumed): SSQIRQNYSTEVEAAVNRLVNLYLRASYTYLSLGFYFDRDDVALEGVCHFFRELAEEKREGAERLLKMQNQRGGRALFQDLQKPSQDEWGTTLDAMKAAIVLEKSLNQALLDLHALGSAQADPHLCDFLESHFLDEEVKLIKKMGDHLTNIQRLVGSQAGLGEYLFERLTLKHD
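Horse-spleen apoferritin (10 uM) was mixed with 50% saturated 1-aminoanthracene in PBS, exposed to compounds for 10 min at room temperature, and read for fluorescence (ex 380 nm, em 535 nm). Competitive displacement was fitted with a four-parameter Hill equation.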
D2 PAM-1: HTS Assay for Positive Allosteric Modulators of the Human D2 Dopamine Receptor: Primary Screen for Potentiators | D(2) dopamine receptor (Homo sapiens), P14416 | HEK293 T-REx D2, calcium flux, EC20 dopamine potentiation | potentiation, % at 10 µM | 0.34% of 340,000 active;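 active means potentiation over 3 SD above the plate norm, cut at about 30% in these data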; further: 0% is about no effect
Target sequence (P14416 whole entry, looked up): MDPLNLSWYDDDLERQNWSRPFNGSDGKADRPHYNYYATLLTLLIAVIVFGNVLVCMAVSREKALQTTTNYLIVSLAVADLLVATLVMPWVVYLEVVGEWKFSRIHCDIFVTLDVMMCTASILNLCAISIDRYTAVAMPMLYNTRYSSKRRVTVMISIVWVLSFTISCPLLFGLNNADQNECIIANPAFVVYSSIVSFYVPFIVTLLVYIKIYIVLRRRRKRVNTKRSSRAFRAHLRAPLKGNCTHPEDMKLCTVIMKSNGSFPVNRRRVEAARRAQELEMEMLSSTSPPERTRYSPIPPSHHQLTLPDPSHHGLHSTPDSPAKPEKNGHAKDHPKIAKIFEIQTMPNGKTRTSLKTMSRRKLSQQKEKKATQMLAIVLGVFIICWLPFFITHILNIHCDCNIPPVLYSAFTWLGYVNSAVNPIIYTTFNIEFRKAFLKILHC
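Tetracycline-induced Hek293 Trex D2 cells, force-coupled to calcium, loaded with no-wash calcium dye. Compound added with 180 s kinetic read for agonism, then EC20 dopamine and a further 180 s read for potentiation.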
D2 ag-1: HTS Assay for Allosteric Agonists of the Human D2 Dopamine Receptor: Primary Screen for Agonists. D(2) dopamine receptor (Homo sapiens), P14416. HEK293 T-REx D2 cells, calcium flux agonist mode. activation, % at 2 µM. 0.53% of 340,000 active;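 active means activation over 3 SD above normal in the single-dose calcium agonist read, cut at about 30% in these data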; further: 0% is about no effect
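Agonism scored from kinetic calcium signal (1 read/sec, 180 s) following compound pin transfer, after a 10 s baseline. Cells: HEK293 Trex line expressing inducible D2 receptor coupled to calcium, dye-loaded after overnight culture at 30 C.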
D2 ag-2: Beta-Arrestin HTS for Positive Allosteric Modulators of the Human D2 Dopamine Receptor: Agonists | 0.084% of 360,000 active | activation, % (no concentration beside the values) | DiscoveRx PathHunter D2 beta-arrestin, luminescence, 90 min; 100% = 57 uM dopamine signal | D(2) dopamine receptor (Homo sapiens), P14416; in the data active means activation above about 40%; inconclusive means between about 15% and that limit
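Agonist mode: compounds alone added to overnight-plated D2 PathHunter cells for 90 min at 37 C, with 57 uM final dopamine (EC100) defining full response. Beta-arrestin recruitment detected by chemiluminescent reagent, read after 1 h at ambient temperature.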
D2 antag: HTS Assay for Allosteric Antagonists of the Human D2 Dopamine Receptor: Primary Screen for Antagonists; HEK293 TREx D2 cells, calcium flux, dopamine EC80; D(2) dopamine receptor (Homo sapiens), P14416; 2% of 340,000 active; inhibition, % at 10 µM; in the data active means inhibition above about 30%; inactive means below that, where a call was filed; further: 0% is about no effect
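Tetracycline-induced HEK293 TREx cells expressing D2 receptor forced-coupled to calcium signalling, loaded with no-wash calcium dye. Compounds added and calcium flux read 180 s, then dopamine added at EC80 and read a further 180 s.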
D2 PAM-2: Beta-Arrestin HTS for Positive Allosteric Modulators of the Human D2 Dopamine Receptor: Potentiators; D(2) dopamine receptor (Homo sapiens), P14416; DiscoveRx D2 beta-arrestin cells, luminescence, 90 min; 100% = 57 uM dopamine signal; potentiation, % (no concentration beside the values); 0.23% of 360,000 active; in the data active means potentiation above about 50%; inconclusive means mostly about 30% to 49%
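PathHunter beta-arrestin assay in DiscoveRx D2 cells. Compounds were added with an EC20 of dopamine (50 nM final) for 90 min at 37 deg C. Luminescence was read 1 h after detection reagent, with 57 uM dopamine as the EC100 control.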
D3 ag: qHTS of D3 Dopamine Receptor Agonist: D3 Dopamine Receptor B-arrestin Agonist Confirmatory Assay | shares compounds with D2 ag-1 | DiscoveRx D3 beta-arrestin cells, luminescence, 90 min | Potency, µM (series often up to 76.9 µM), for inactives: at the top dose activation, hits mostly activators | 4% of 2,300 active | AID 720506, 2013;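 further: potency means the concentration at half of the fitted maximal effect; 100% = dopamine control response; nearly all actives have a fitted effect of over 70% in size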
D2 ag-3: qHTS of D3 Dopamine Receptor Agonist: D2 Dopamine Receptor B-arrestin Agonist Counterscreen. AID 720507, 2013. shares compounds with D2 ag-1. DiscoveRx PathHunter D2 beta-arrestin, luminescence, 90 min; response scale: percent relative to full dopamine signal. Potency, µM (series often up to 76.9 µM), for inactives: at the highest dose activation, hits mostly activators. 5.9% of 2,300 active; further: potency means the concentration at half of the fitted maximal effect; % of control where 0% means no effect; nearly all actives have a fitted effect of over 70% in size
Numbers without * were called inactive; u = inconclusive; x = no result given; ! = not active in a repeat; [ ] = remark or other dose. An excerpt weighted towards active compounds, which were near 2.5% of everything screened. Unless noted, the call rests on the fitted dose curve; in most records, active means well fitted curve in the direction sought with a large enough effect; inconclusive means small, poorly fitted or top-dose-only effect, or another doubt; inactive means no such curve, though single readings can be large; an effect the other way counts as inactive or inconclusive.

SMILES | Apoferritin bind | D2 PAM-1 | D2 ag-1 | D2 ag-2 | D2 antag | D2 PAM-2 | D3 ag | D2 ag-3
Fc1ccc(CNCCc2c[nH]c3ccccc23)cc1 | -9% | -15 | 1 | 4 | -17 | -22 | x | x
C=C1C(=O)O[C@@H]2C[C@@H](C)[C@@H]3C=CC(=O)[C@@]3(C)[C@@H](O)[C@H]12 | 5% | -5 | 0 | -8 | -3 | -28 | x | x
CC(=O)OCC[N+](C)(C)C | -4% | 6 | 45* | -4 | -17 | 1 | x | x
c1ccc2c(CN3CCCCCCC3)c[nH]c2c1 | -21% | 4 | 0 | -4 | 10 | -44 | x | x
CCOC(=O)c1ccc(N2C(=O)CC(N3CC=C(c4ccc(F)cc4)CC3)C2=O)cc1 (centres undefined) | -9% | 1 | -1 | -1 | -9 | -1 | x | x
O=c1[nH]c(=O)n(Cc2ccccc2Cl)c(O)c1/C=C1/C=CC=N1 | u | 1 | 6 | -2 | -22 | -4 | x | x
Clc1ccc2[nH]c3c(c2c1)CCNC3 | -4% | -18 | 2 | 1 | 13 | -7 | x | x
CC(CCc1ccccc1)NCCC#N (centres undefined) | 3% | -26 | 77* | 10 | 16 | 6 | u | 24%
OC(COCc1ccc(Cl)cc1)CN1CC=C(c2ccccc2)CC1 (centres undefined) | u | 17 | 0 | 83* | 85* | 71*! | 50µM* | 45µM*
CN1CCCC(C(=O)c2ccccc2)C1 (centres undefined) | -6% | -14 | 42* | 0 | 30* | -3 | 15% | 11%
O=C1OC(c2ccc([N+](=O)[O-])cc2)=N/C1=C/N1CC2CC(C1)c1cccc(=O)n1C2 (centres undefined) | -11% | 5 | 20 | -3 | -14 | -5 | x | x
CCOC(=O)C(O)(c1ccc(NC(=S)NC(=O)c2ccc(Cl)cc2Cl)c(C)c1)C(F)(F)F (centres undefined) | u | 18 | 27 | -3 | 5 | -14 | 10% | -1%
Fc1ccccc1CNCCc1c[nH]c2ccccc12 | -13% | -21 | 16 | -1 | 26 | -19 | -23% | 0%
CCOC(C[n+]1c(-c2ccccc2)cc(C)cc1-c1ccccc1)OCC | x | -11 | 0 | -3 | -4 | -57 | x | x
CCC(=NC1CC1)c1c(O)n(C2CCCCC2)c(=O)[nH]c1=O | 1% | 7 | -1 | 2 | -30 | -13 | x | x
C[C@H](NC(=O)CCC(=O)N1C[C@H]2C[C@H](C1)c1cccc(=O)n1C2)c1ccccc1 | -4% | -6 | 0 | 2 | 17 | 5 | x | x
CCN(CC)c1ccc(/C=C2\C(=O)NC(=S)N(C)C2=O)o1 | -11% | 4 | 33* | 2 | 10 | -3 | -28% | -10%
Cc1ccsc1C(=O)C1CCCN(Cc2c(C)nn(C(C)C)c2C)C1 (centres undefined) | -8% | -18 | -1 | -2 | 57* | -12 | x | x
COc1ccc(NC(=O)CN2CC=C(c3ccccc3)CC2)cc1S(=O)(=O)N1CCOCC1 | -10% | -28 | 54* | 8 | -4 | -17 | u | 2%
CSc1ccc(C(=O)C2CCCN(C)C2)cc1 (centres undefined) | -8% | -11 | 0 | 1 | 1 | -12 | x | x
COc1ccc(C(=O)CC(c2ccc3c(c2)OCO3)c2c(O)c3ccccc3oc2=O)cc1OC (centres undefined) | x | x | x | -5 | x | -9 | x | x
NC(=O)c1cc(N2CC2)c([N+](=O)[O-])cc1[N+](=O)[O-] | x | x | x | -4 | x | -28 | x | x
NC(=O)c1ccc(OCCC(O)N2CC=C(c3ccc(F)cc3)CC2)cc1 (centres undefined) | x | -12 | 35* | -1 | 65* | -26 | u | u
O=C1NC(=O)N(c2ccccc2F)C(=O)/C1=C/c1ccc(Sc2nc3ccccc3[nH]2)o1 | u | 10 | 19 | -5 | 44* | -6 | x | x
Clc1ccccc1CN1CCN(c2ccccc2)CC1 | -7% | -26 | 68* | u | 68* | 7 | 0% | u
SMILES | Apoferritin bind | D2 PAM-1 | D2 ag-1 | D2 ag-2 | D2 antag | D2 PAM-2 | D3 ag | D2 ag-3
CCn1c(O)c(C=Nc2ccc(N3CCOCC3)cc2)c(=O)n(CC)c1=S | -6% | -2 | 35* | 0 | 14 | 12 | x | x
COc1ccccc1N1CCN(Cc2cccc(OC)c2O)CC1 | -16% | -28 | 74* | 9 | 81* | -6 | -6% | 19%
Clc1ccc(N2CCN(Cc3ccccc3Cl)CC2)cc1 | -1% | -1 | 0 | 2 | 2 | -20 | x | x
COc1ccc(CCNC2(C#N)CCCCC2)cc1OC | x | x | x | -5 | x | -5 | x | x
CN1C(=O)CC(c2ccccc2)Nc2ccccc21 (centres undefined) | -1% | -1 | 0 | -3 | -5 | 1 | -7% | -4%
CC(C)C[C@H]1C(=O)N2CCC[C@H]2[C@]2(O)O[C@](NC(=O)[C@@H]3C=C4c5cccc6[nH]c(Br)c(c56)CC4N(C)C3)(C(C)C)C(=O)N12 (some centres undefined) | -20% | -27 | 80* | 55* | 94* | u | u | 0.28µM*
CC1=C[C@@H]2c3cccc4[nH]cc(c34)C[C@H]2N(C)C1 | 22% | -32 | x | 77* | x | 92* | 0.089µM* | 2.8µM*
O=C1NC(=O)N(c2cccc(Cl)c2)C(=O)/C1=C\c1ccc(Sc2nc3ccccc3[nH]2)o1 | -4% | x | x | -4 | x | -12 | x | x
COCC(C)OC(=O)c1c(N)n(Cc2ccco2)c2nc3ccccc3nc12 (centres undefined) | 347% | 13 | 4 | -1 | -8 | -9 | x | x
CNC[C@H](O)c1ccc(O)cc1 | 7%[29.3 µM] | x | x | x | x | x | x | x
COc1cc2nc(CN3CC=C(c4ccccc4)CC3)[nH]c(=O)c2cc1OC | x | x | x | 3 | x | -3 | x | x
COC(=O)C1=C(c2ccc(F)cc2OCc2ccccc2)C[C@@H]2CC[C@H]1N2C(=O)NCc1ccccc1Cl | x | 17 | 0 | 1 | -22 | -21 | -1% | -2%
C[C@]12CCC3C(CC[C@H]4C[C@@H](O)CC[C@]34C)[C@H]1CC[C@H]2O (some centres undefined) | x | x | x | 2 | x | 0 | x | x
Cc1ccc(C2CC3CCC(C2)N3Cc2ccccc2F)cc1 (centres undefined) | -10% | -30 | -1 | 1 | 68* | -14 | x | x

Compound activity deposited in PubChem by National Center for Advancing Translational Sciences (NCATS).
